PubChem BioAssay (EPA / NIEHS)
Activity calls are given as the source filed them. The calls were made as follows: active = hit-call score of the fitted dose curve at least 0.9, where 1 is the maximum; inactive = score below 0.9.

Assays:
[1] = target: Paired box protein Pax-6 (Homo sapiens) (UniProt P26367); assay: ATG_Pax6_CIS: Attagene CIS-FACTORIAL HepG2 Assay for human Paired Box 6 (PAX6) (AID 2282956); conditions: HepG2 CIS-FACTORIAL PAX6 reporter transcription, RNA readout; actives raise or lower the signal
Paired box protein Pax-6 (Homo sapiens), sequence (P26367 whole entry, looked up): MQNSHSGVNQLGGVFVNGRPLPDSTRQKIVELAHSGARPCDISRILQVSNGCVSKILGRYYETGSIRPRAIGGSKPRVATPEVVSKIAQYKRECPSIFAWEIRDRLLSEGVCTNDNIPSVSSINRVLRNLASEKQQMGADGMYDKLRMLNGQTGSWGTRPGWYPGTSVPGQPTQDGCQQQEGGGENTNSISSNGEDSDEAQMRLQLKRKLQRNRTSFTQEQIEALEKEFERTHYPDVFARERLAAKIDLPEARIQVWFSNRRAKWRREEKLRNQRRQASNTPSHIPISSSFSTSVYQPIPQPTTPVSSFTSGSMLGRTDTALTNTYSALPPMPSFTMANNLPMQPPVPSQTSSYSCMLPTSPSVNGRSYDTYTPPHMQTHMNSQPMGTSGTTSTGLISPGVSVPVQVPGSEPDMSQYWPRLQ
Outline: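 HepG2 cells transiently transfected with multiplexed cis-promoter reporter units (endogenous TF activity) were dosed for 24 h. Reporter mRNA was quantified by RT-PCR, 6-FAM labeling, HpaI digestion and capillary electrophoresis; bidirectional fitting versus DMSO baseline.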

[2] = ATG_PXRE_CIS: Attagene CIS-FACTORIAL HepG2 Assay for human Pregnane X Receptor Element (PXRE) (AID 2282957); conditions: HepG2 Attagene CIS-FACTORIAL PXRE reporter, mRNA; actives raise or lower the signal
Outline: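 Transfect HepG2 with MRTUs (cis promoter elements); dose chemical, incubate 24 h; isolate RNA, RT with oligo(dT), PCR, 6-FAM label, HpaI cut, CE. Gain/loss fit vs DMSO.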

[3] = ATG_RORE_CIS: Attagene CIS-FACTORIAL HepG2 Assay for human RAR-related Orphan Receptor Element (RORE) (AID 2282959); conditions: HepG2 Attagene cis-factorial RORE reporter, mRNA; actives raise or lower the signal
Outline: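 Fluorescence intensity of reporter-specific cDNA fragments, separated by capillary electrophoresis, gives the signal. Source: HepG2 liver cells transiently transfected with cis-element reporters and exposed 24 h; DMSO-normalized bidirectional fit.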

[4] = ATG_Sox_CIS: Attagene CIS-FACTORIAL HepG2 Assay for human SRY-box transcription factor (SOX) (AID 2282960); conditions: HepG2 Attagene cis-factorial SOX reporter, mRNA; actives raise or lower the signal
Outline: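 After 24 h of chemical treatment, transfected HepG2 reporter cells are lysed for total RNA. Transcript levels come from RT-PCR with labelled primer extension and capillary electrophoresis, analysed bidirectionally versus DMSO.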

[5] = target: Transcription factor Sp1 (Homo sapiens) (UniProt P08047); assay: ATG_Sp1_CIS: Attagene CIS-FACTORIAL HepG2 Assay for human Specificity Protein 1 (Sp1) (AID 2282961); conditions: HepG2 Sp1 cis-reporter transcription, actives raise or lower the signal
Transcription factor Sp1 (Homo sapiens), sequence (P08047 whole entry, looked up): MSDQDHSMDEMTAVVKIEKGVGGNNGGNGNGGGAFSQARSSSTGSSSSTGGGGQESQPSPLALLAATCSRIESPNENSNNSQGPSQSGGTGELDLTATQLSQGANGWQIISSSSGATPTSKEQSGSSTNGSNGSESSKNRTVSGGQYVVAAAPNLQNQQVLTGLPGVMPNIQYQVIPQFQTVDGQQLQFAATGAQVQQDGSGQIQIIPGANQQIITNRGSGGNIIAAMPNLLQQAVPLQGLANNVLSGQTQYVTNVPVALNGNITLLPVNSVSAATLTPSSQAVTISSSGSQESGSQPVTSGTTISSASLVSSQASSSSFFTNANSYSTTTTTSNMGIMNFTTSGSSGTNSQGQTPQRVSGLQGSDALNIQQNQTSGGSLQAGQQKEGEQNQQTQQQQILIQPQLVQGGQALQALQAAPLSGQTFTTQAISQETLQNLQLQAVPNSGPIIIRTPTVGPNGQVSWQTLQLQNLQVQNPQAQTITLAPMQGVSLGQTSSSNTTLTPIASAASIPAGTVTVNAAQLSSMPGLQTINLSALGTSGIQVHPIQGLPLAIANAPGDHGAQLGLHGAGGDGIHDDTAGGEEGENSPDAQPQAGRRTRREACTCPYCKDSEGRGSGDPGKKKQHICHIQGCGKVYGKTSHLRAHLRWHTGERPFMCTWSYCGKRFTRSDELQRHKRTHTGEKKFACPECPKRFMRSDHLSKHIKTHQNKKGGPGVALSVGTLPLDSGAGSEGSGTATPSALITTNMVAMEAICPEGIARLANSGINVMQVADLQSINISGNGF
Outline: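 Sp1-driven reporter mRNA, read as capillary electrophoresis fluorescence after RT-PCR, in transiently transfected HepG2 cells dosed for 24 h; signal change in either direction relative to DMSO.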

[6] = ATG_SREBP_CIS: Attagene CIS-FACTORIAL HepG2 Assay for human Sterol Regulatory Element Binding (SREBP) (AID 2282962); conditions: HepG2 Attagene cis-factorial SREBP reporter, mRNA; actives raise or lower the signal
Outline: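 HepG2 cells transiently transfected with multiplexed cis-element reporter units report endogenous transcription factor activity. After 24 h of chemical exposure, reporter mRNA was quantified by RT-PCR, 6-FAM labelling, HpaI digestion and capillary electrophoresis; bidirectional fits used DMSO as baseline.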

[7] = target: Signal transducer and activator of transcription 3 (Homo sapiens) (UniProt P40763); assay: ATG_STAT3_CIS: Attagene CIS-FACTORIAL HepG2 Assay for human Signal Transducer and Activator of Transcription 3 (STAT3) (AID 2282963); conditions: HepG2, Attagene cis-factorial STAT3 reporter transcription; actives raise or lower the signal
Signal transducer and activator of transcription 3 (Homo sapiens), sequence (P40763 whole entry, looked up): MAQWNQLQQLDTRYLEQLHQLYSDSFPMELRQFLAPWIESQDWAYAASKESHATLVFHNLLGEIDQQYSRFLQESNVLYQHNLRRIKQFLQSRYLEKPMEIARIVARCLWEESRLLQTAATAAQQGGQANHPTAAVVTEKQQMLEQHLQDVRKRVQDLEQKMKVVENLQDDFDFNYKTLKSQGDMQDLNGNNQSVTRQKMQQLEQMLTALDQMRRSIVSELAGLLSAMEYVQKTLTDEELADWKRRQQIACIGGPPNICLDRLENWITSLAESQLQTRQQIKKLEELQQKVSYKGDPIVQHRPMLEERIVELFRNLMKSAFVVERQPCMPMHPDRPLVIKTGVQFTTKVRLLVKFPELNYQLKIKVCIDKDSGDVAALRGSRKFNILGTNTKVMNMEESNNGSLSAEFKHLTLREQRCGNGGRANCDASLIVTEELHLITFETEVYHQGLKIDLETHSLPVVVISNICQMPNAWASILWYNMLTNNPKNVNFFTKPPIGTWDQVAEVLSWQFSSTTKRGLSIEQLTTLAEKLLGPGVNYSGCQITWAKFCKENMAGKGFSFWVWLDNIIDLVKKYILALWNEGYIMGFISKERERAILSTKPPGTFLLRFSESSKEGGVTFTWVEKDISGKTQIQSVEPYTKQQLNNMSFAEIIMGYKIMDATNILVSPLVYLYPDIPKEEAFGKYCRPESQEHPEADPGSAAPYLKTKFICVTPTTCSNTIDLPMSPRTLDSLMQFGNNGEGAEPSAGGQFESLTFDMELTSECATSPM
Outline: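 Transcript-level reporter assay. HepG2 transient MRTU transfection, 24 h exposure, fluorescence detection after RT-PCR and CE; DMSO baseline.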

[8] = ATG_TA_CIS: Attagene CIS-FACTORIAL HepG2 Assay for human TA Basal Promoter (AID 2282964); conditions: HepG2 Attagene CIS-factorial TA basal promoter reporter; actives raise or lower the signal
Outline: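 HepG2 cells transiently transfected with multiplexed cis-promoter reporter units, dosed 24 h. Reporter mRNA measured by RT-PCR, 6-FAM labelling, HpaI digestion and capillary electrophoresis; bidirectional fit versus DMSO baseline, serving as background control.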

[9] = ATG_TCF_b_cat_CIS: Attagene CIS-FACTORIAL HepG2 Assay for human T-Cell-Factor with beta-catenin (TCF/b-cat) (AID 2282965); conditions: HepG2 TCF/beta-catenin cis-reporter transcription, actives raise or lower the signal
Outline: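 Using capillary electrophoresis as the read-out, labelled reporter cDNA fragments from transiently transfected HepG2 were sized and quantified. Exposure lasted 24 hours; activity in either direction was referenced to DMSO.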

Measured: AC50

CC(=O)OCCCc1ccccc1
active: [2] 27.4 µM
inactive: all other assays above

C=C(C)[C@@H]1CC=C(C)C(=O)C1
active: [2] 25.5 µM
inactive: all other assays above

O=c1[nH]c(=O)c2cn[nH]c2[nH]1
inactive: all assays above

CCCCC(CC)C(=O)OC(C)C (stereo not given)
inactive: all assays above

C#CC(C)N(C)C(=O)Nc1ccc(Cl)cc1 (stereo not given)
active: [2] 8.86 µM
inactive: all other assays above

CCCN(CCC)S(=O)(=O)c1ccc(C(=O)O)cc1
active: [2] 27.3 µM
inactive: all other assays above

CCCC(=O)C(CC)Sc1ccoc1C (stereo not given)
active: [2] 5.68 µM
inactive: all other assays above

CCCSc1ccc2nc(NC(=O)OC)[nH]c2c1
inactive: all assays above

C=Cc1ccc(C(C)(C)C)cc1
active: [2] 27.4 µM
inactive: all other assays above

C=CC(=O)OCCCC
inactive: all assays above

CCc1cc(Cc2cc(CC)cc(C(C)(C)C)c2O)c(O)c(C(C)(C)C)c1
inactive: [4] | [6] | [7] | [9]
active: [1] 16.6 µM | [2] 0.0355 µM | [3] 18.1 µM | [5] 11.1 µM | [8] 11.1 µM

Cc1occc(=O)c1OC(=O)C(C)C
inactive: all assays above

CN(C)C(=O)Nc1ccc(Oc2ccc(Cl)cc2)cc1
active: [2] 26.7 µM
inactive: all other assays above

C1CCCCC1
inactive: all assays above

CSc1c(Cl)c(Cl)c(Cl)c(Cl)c1Cl
inactive: [3] | [4] | [7] | [8]
active: [1] 100 µM | [2] 2.94 µM | [5] 72.8 µM | [6] 135 µM | [9] 50.3 µM

COC(=O)Nc1ccc(Cl)c(Cl)c1
active: [2] 100 µM | [9] 26.4 µM
inactive: all other assays above

CCOCCOCCOCC
inactive: all assays above

CC1=NN(c2ccc(S(=O)(=O)O)cc2)C(=O)C1
inactive: all assays above

C[C@H](CCC(=O)NCC(=O)O)[C@H]1CC[C@H]2[C@@H]3[C@H](O)C[C@@H]4C[C@H](O)CC[C@]4(C)[C@H]3C[C@H](O)[C@]12C
not listed: [9]
inactive: all other assays above

O=C(Nc1ccc2c(c1)Cc1ccccc1-2)C(F)(F)F
active: [2] 27.7 µM | [3] 17.5 µM
inactive: all other assays above

C=C(C)C(=O)OCCOCCOCCOC(=O)C(=C)C
active: [2] 54.8 µM
inactive: all other assays above

CC[N+](C)(CC)CC
inactive: all assays above

c1ccc(CN(Cc2ccccc2)Cc2ccccc2)cc1
active: [2] 2.51 µM | [5] 165 µM
not listed: [9]
inactive: all other assays above

CC(=O)O[C@H]1C[C@@H]2CC[C@@]1(C)C2(C)C
inactive: all assays above

CCCC[P+](CCCC)(CCCC)CCCC
inactive: all assays above

O=P(O)(O)O
inactive: all assays above

COCCOCCOCCO
active: [2] 33.4 µM
inactive: all other assays above

CC(=O)O[C@@H]1C[C@@H]2CC[C@@]1(C)C2(C)C
inactive: all assays above

CCCCCCCCCC(C)C=O (stereo not given)
active: [2] 51.1 µM
inactive: all other assays above

CCCCCCCCCCCCCC(=O)OCC(O)CO (stereo not given)
active: [6] 67 µM
not listed: [7]
inactive: all other assays above

C=CCCC(=O)/C=C/C1C(C)=CCCC1(C)C (stereo not given)
active: [2] 1.18 µM | [6] 100 µM
not listed: [3]
inactive: all other assays above

O=C(c1ccccc1)C(O)c1ccccc1 (stereo not given)
active: [2] 57 µM
not listed: [5]
inactive: all other assays above

CC1=CC[C@@]23C[C@@H]1C(C)(C)[C@@H]2CC[C@H]3C
active: [2] 5.2 µM
inactive: all other assays above

CC(=O)O[C@@H]1CC2CCC1(C)C2(C)C (stereo not given in full)
inactive: all assays above

C=Cc1ccc(C)cc1
active: [2] 36.9 µM
not listed: [5]
inactive: all other assays above

COc1ccc(N=Nc2cc(C)c(N=Nc3ccc(S(=O)(=O)O)cc3)cc2OC)cc1
active: [1] 100 µM | [2] 23.1 µM | [3] 8.45 µM | [6] 162 µM
inactive: [4] | [9]
